Some test systems named below: NCI-H23 lung; NCI-H226 lung; NCI-H322M lung; HOP-62 NSCLC; NCI-H460 lung; HOP-92 NSCLC; NCI-H522 lung; A549/ATCC NSCLC; 786-0 renal; COLO 205 colon.
What all share (assay): NCI-60 one-dose screen, 48 h (100 = growth as untreated, 0 = no growth, -100 = all killed)
Holding throughout (conditions): 10 µM unless noted

This is part of a sample that, as a whole, favours compounds with a hit. Of some 83,000 tested, about 20% had one in any assay.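 The endpoint reported here, percent growth, reads 100 for growth as untreated, 0 for no net growth and -100 for all cells dead.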 A number with no mark means an inactive call. Active and inactive are the calls of the source. How the source made its calls: active means growth percent below 10; inactive means the rest.

Consider `O=C(C[n+]1cccc(Br)c1)c1ccc2c(c1)CCCC2`, for which the growth with NCI-H23 lung was 92%; with NCI-H226 lung it was 93.2%; in the test with NCI-H322M lung, 101%; in the test with HOP-62 NSCLC, 89%; with NCI-H460 lung, 105%; with HOP-92 NSCLC, 70.5%. For the same compound, the growth with NCI-H522 lung is 80.5%; with A549/ATCC NSCLC, 95.9%; in the test with 786-0 renal, 88.3%; with COLO 205 colon it was 91.4%.
Take `COc1ccc(/C=C2\CS(=O)(=O)C/C(=C\c3ccc(OC)cc3)C2=O)cc1`: the growth in the test on NCI-H23 lung was -49.3% (active); in the test with NCI-H226 lung it was -43.9% (active); in the test with NCI-H322M lung it was 30.9%; in the test on HOP-62 NSCLC, -67.7% (active); with NCI-H460 lung it was -52.6% (active); in the test with HOP-92 NSCLC it was -41.3% (active). The growth in the test on NCI-H522 lung is -73.6% (active); in the test with A549/ATCC NSCLC, -56.5% (active); in the test on 786-0 renal it was -100% (active); with COLO 205 colon it was -70.6% (active).
Turning to `CCc1cccc(-c2ccccc2)c1`, the growth is 107% with NCI-H23 lung; 109% with NCI-H226 lung; 107% in the test on NCI-H322M lung; 101% in the test with HOP-62 NSCLC; 108% with NCI-H460 lung; 92.9% in the test with HOP-92 NSCLC. Moreover, the growth with NCI-H522 lung is 106%; in the test on A549/ATCC NSCLC, 104%; with 786-0 renal it was 98.8%; in the test with COLO 205 colon, 105%.
As for `O=C1COc2ccccc2C(=O)N1CCCCNc1ccccc1`, the growth in the test with NCI-H23 lung is 98.9%; with NCI-H226 lung, 91.7%; in the test with NCI-H322M lung it was 99.5%; with HOP-62 NSCLC, 73.5%; in the test on NCI-H460 lung, 98.7%; with HOP-92 NSCLC it was 64.8%. Further, the growth with NCI-H522 lung was 68.9%; with A549/ATCC NSCLC it was 64.9%; with 786-0 renal it was 70.8%; with COLO 205 colon, 101%.
Take `O=C(Nc1cccc(-n2ccc3c(NC(=O)c4ccccc4)nccc32)c1)Nc1cc(C(F)(F)F)cc(C(F)(F)F)c1`: the growth in the test on NCI-H23 lung is 3.76% (active); with NCI-H226 lung, 26.3%; in the test on NCI-H322M lung it was 46%; in the test with HOP-62 NSCLC, 35.6%; with NCI-H460 lung, 2.99% (active); with HOP-92 NSCLC, -13% (active). The growth is -46.5% (active) in the test on NCI-H522 lung, 7.57% (active) in the test with A549/ATCC NSCLC, 13.4% in the test on 786-0 renal and -36.3% (active) in the test with COLO 205 colon.
Regarding `COc1ccc(-c2nnc(NC(=O)CN3CCN(c4cc5c(cc4F)c(=O)c(C(=O)O)cn5C4CC4)CC3)s2)cc1OC`, the growth with NCI-H23 lung was 96.3%; with NCI-H226 lung, 87.8%; in the test on NCI-H322M lung, 98.2%; in the test with HOP-62 NSCLC, 95.6%; in the test on NCI-H460 lung it was 101%; in the test on HOP-92 NSCLC, 106%. For the same compound, the growth was 89.1% with NCI-H522 lung, 100% in the test with A549/ATCC NSCLC, 88.1% in the test on 786-0 renal and 104% in the test with COLO 205 colon.
`Cc1[nH]n(C(=O)c2ccncc2)c(=O)c1N=Nc1ccc(S(=O)(=O)Nc2ccncn2)cc1`: the growth was 100% in the test on NCI-H23 lung; 90% in the test with NCI-H226 lung; 115% with NCI-H322M lung; 76.6% with HOP-62 NSCLC; 115% with NCI-H460 lung; 54.7% in the test on HOP-92 NSCLC. Further, the growth in the test with NCI-H522 lung was 102%; in the test on A549/ATCC NSCLC, 18.9%; with COLO 205 colon, 127%.
For the compound `NC(N)=N/N=C/c1ccc([N+](=O)[O-])cc1`, the growth in the test with NCI-H23 lung is 91.4%; in the test on NCI-H226 lung, 101%; in the test on NCI-H322M lung, 93.5%; in the test with HOP-62 NSCLC it was 104%; with NCI-H460 lung, 104%; with HOP-92 NSCLC, 104%. In addition, the growth with NCI-H522 lung was 107%; with A549/ATCC NSCLC, 109%; with 786-0 renal, 103%; in the test with COLO 205 colon it was 113%.
In the case of `NC(=S)NNC1CCCCC1`, the growth in the test on NCI-H23 lung is 97.6%; in the test with NCI-H226 lung, 91.1%; in the test on NCI-H322M lung, 87.7%; in the test on HOP-62 NSCLC, 83.2%; with NCI-H460 lung, 104%; in the test with HOP-92 NSCLC, 88.7%. For the same compound, the growth was 72.3% in the test with NCI-H522 lung, 74.5% in the test on A549/ATCC NSCLC, 99.3% with 786-0 renal and 100% in the test with COLO 205 colon.
Take `COc1ccc(-c2ccc(NC(=O)Nc3cccc(C(F)(F)F)c3)c(C)n2)cc1`: the growth is 47.6% with NCI-H23 lung; 58.1% with NCI-H226 lung; 64.4% in the test on NCI-H322M lung; 68% with HOP-62 NSCLC; 48.7% in the test on NCI-H460 lung; 68.8% with HOP-92 NSCLC. In addition, the growth with NCI-H522 lung is 28.5%; in the test with A549/ATCC NSCLC, 42.5%; with 786-0 renal it was 77.3%; in the test with COLO 205 colon it was 84.5%.
For the compound `CN(C)c1ccc2cc(-c3nc4ccccc4s3)c(N)nc2c1`, the growth was 50.8% in the test on NCI-H23 lung; 119% in the test on NCI-H226 lung; 49.8% with NCI-H322M lung; 40.3% in the test with HOP-62 NSCLC; 19.6% in the test on NCI-H460 lung; 85.1% in the test with HOP-92 NSCLC. In addition, the growth was 17% in the test on NCI-H522 lung, 28.3% with A549/ATCC NSCLC, 35.3% with 786-0 renal and 84.1% in the test on COLO 205 colon.
As for `NCC(=O)NS(=O)(=O)OC[C@H]1O[C@@H](n2cnc3c(N)ncnc32)[C@H](O)[C@@H]1O`, the growth is 5.7% (active) in the test with NCI-H23 lung; -54.6% (active) with NCI-H226 lung; -1.74% (active) in the test on NCI-H322M lung; -32.1% (active) in the test on HOP-62 NSCLC; 3.35% (active) with NCI-H460 lung; 17.3% with HOP-92 NSCLC. The growth was -51.6% (active) in the test on NCI-H522 lung, 9.7% (active) in the test with A549/ATCC NSCLC, -7.02% (active) in the test on 786-0 renal and 48.5% in the test on COLO 205 colon.
Take `CCOC(=O)C(C)(CSSCC(C)(NC(=O)c1ccc2ccccc2c1)C(=O)OCC)NC(=O)c1ccc2ccccc2c1` (stereo not drawn): the growth was 98.3% in the test with NCI-H23 lung; 97.9% in the test with NCI-H226 lung; 96.7% in the test with NCI-H322M lung; 105% in the test with HOP-62 NSCLC; 102% with NCI-H460 lung; 105% in the test with HOP-92 NSCLC. In addition, the growth was 92.9% in the test on NCI-H522 lung, 26.4% with A549/ATCC NSCLC and 121% with COLO 205 colon.
For `Nc1nccc2c1ccn2-c1ccc(NC(=O)Nc2cccc(C(F)(F)F)c2)cc1`, the growth in the test with NCI-H23 lung is 90%; in the test with NCI-H226 lung it was 81.9%; in the test on NCI-H322M lung it was 98.2%; in the test with HOP-62 NSCLC, 94.2%; in the test with NCI-H460 lung it was 90.8%; in the test with HOP-92 NSCLC it was 57.4%. In addition, the growth in the test on NCI-H522 lung is 87.2%; in the test on A549/ATCC NSCLC, 91.3%; in the test with 786-0 renal, 110%; in the test on COLO 205 colon it was 92.1%.

The values are drawn from PubChem BioAssay (NCI).
